Here are results for ten compounds from PubChem BioAssay (NCATS).

Inconclusive results are not listed. Activity calls are given as the source filed them. Unless noted, the call rests on the fitted dose curve; in most records, active means well fitted cell-killing curve with a large enough effect; inconclusive means small, poorly fitted or top-dose-only effect; inactive means flat fitted curve, though single readings scatter.

A short description of assay [1]: Cell Viability - LYMP2-020 (AID 986).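 Further: series mostly up to about 92 µM; cells exposed to compound for 24 h at 37 °C; plate controls were DMSO only for no effect and tetraoctylammonium bromide at 92 µM for full effect; nearly all actives have a fitted effect of over 55% in size.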 Put shortly: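 Seed 2500 cells per well and incubate 5 hr at 37 C. Add compounds at a concentration series and incubate 24 hr at 37 C. Add CellTiter-Glo, wait 30 min at RT, read luminescence, and fit a Hill curve for AC50.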
Assay [2] in a line: Cell Viability - LYMP2-022 (AID 987).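 Further: 0% = DMSO alone and full effect = tetraoctylammonium bromide at 92 µM; nearly all actives have a fitted effect of over 55% in size.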 The gist of the method:
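Cells were seeded at 2500 per well, rested 5 hr at 37 C, and treated with titrated compounds for 24 hr at 37 C. Cellular ATP was then quantified by luciferase luminescence, and AC50 values were derived from Hill-modelled concentration-response curves.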

Assay [3] is described as follows: Cell Viability - LYMP2-024 (AID 988).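 Further: plate controls were DMSO only for no effect and 92 µM tetraoctylammonium bromide for full effect; nearly all actives have a fitted effect of over 60% in size.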 Put shortly: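 qHTS cytotoxicity, human lymphoblastoid line, complete medium; 24 h cpd treatment, 37 C; CellTiter-Glo ATP luminescence readout; tetraoctylammonium bromide positive control; AC50 via Hill fit.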
A short description of assay [4]: Cell Viability - LYMP2-026 (AID 989).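 Further: cells exposed to compound for 24 h at 37 °C; on the % scale 0 is the no-effect control and ±100 the full control effect; nearly all actives have a fitted effect of over 50% in size.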 The gist of the method:
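Cells are seeded at 2500 per well and held 5 hr at 37 C. Compounds are added in concentration series for 24 hr, then CellTiter-Glo reagent is applied and luminescence read.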

Assay [5] can be described thus: Cell Viability - LYMP1-002 - Assay at 24 hr (AID 993). Further: on the % scale 0 is the no-effect control and ±100 the full control effect. Put shortly: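 Acute toxicity is measured as concentration-dependent loss of cellular ATP in a human lymphoblastoid line (Coriell LYMP1-002) after 24 h treatment in complete medium. ATP is quantified by luciferase luminescence and AC50 derived by Hill modelling.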
The nature of assay [6]: Cell Viability - LYMP1-002 - Assay at 40 hr (AID 994).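 Further: 0% = DMSO only and full inhibition = 92 µM tetraoctylammonium bromide; nearly all actives have a fitted effect of over 60% in size.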 Put shortly: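 Cells are plated at 2500 per well and rested 5 hr at 37 C. Compounds are added and incubated 40 hr at 37 C. CellTiter-Glo reagent is added for 30 min at room temperature before luminescence is read.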
Assay [7] can be described thus: qHTS Assay for Identification of Small Molecule Inducers of Hypoxia Response (AID 2120; active means well fitted curve in the direction sought with a large enough effect in the signal ratio, with a control signal flat, not every such curve was filed as active; the % refers to the signal ratio; further: 0% is about no effect). The gist of the method: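 Cell-based qHTS for reporter induction: hypoxia response element controlled beta-lactamase in ME-180 cells. Compounds incubated 17 h at 37 degrees C; activity from blue/green (460/530 nm) ratio, inducers ranked by AC50.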
Assay [8] has as its target Estrogen receptor (Homo sapiens) (UniProt P03372). The assay can be described thus: qHTS assay for small molecule antagonists of estrogen receptor alpha signaling (AID 588513; active means well fitted curve in the direction sought with a large enough effect in the signal ratio, with a control signal flat, not every such curve was filed as active; the % refers to the signal ratio; further: on the % scale 0 is the no-effect control and ±100 the full control effect). The gist of the method:
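Beta-lactamase reporter, antagonist mode, HEK 293 GripTite cells; 0.5nM E2 stimulus, 18 h, 37 C; CCF4 dye 2 h RT; fluorescence. IC50 and efficacy from Hill fits, normalized to E2 and DMSO.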

Assay [9] shares this target. The assay can be described thus: qHTS assay for small molecule agonists of estrogen receptor alpha signaling (AID 588514; calls by dose curve; further: nearly all actives have a fitted effect of over 70% in size; further: potency means the concentration at half of the fitted maximal effect;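 on activation: 0% = vehicle only and 100% = reference agonist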). Put shortly: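 Efficacy is expressed against 20 nM 17-beta-estradiol (100%) and DMSO basal (0%); EC50 from Hill equation. Assay: beta-lactamase reporter in ER-alpha-UAS-bla HEK 293 cells, 18 h compound incubation, CCF4 detection.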
The target of assay [10] is Bile acid receptor (Homo sapiens) (UniProt Q96RI1). The assay can be described thus: qHTS assay for small molecule antagonists of farnesoid X receptor signaling (AID 588526; calls by dose curve; further: on the % scale 0 is the no-effect control and ±100 the full control effect). Put shortly:
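Concentration-response titrations were fitted to the Hill equation for half-maximal inhibition and maximal response, with data normalised to 50 uM chenodeoxycholic acid and DMSO control wells. Cells: FXR-UAS-bla HEK293T, dialyzed FBS.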

Assay [11] in a line: qHTS assay for small molecule antagonists of peroxisome proliferator-activated receptor delta signaling (AID 588535; active means well fitted inhibition curve with a large enough effect in the signal ratio, with a control signal flat, not every such curve was filed as active; the % refers to the signal ratio;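 on max response: cells co-treated with a PPAR-delta agonist as stimulator during compound exposure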). Conditions: HEK293T PPARd-UAS-bla, beta-lactamase FRET ratio, 18 h; 460 nm channel. The gist of the method: (§1)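 Inhibition of PPAR-delta response element-driven beta-lactamase expression is measured in HEK293T cells exposed to a compound titration series for 18 hrs at 37 C. Half-maximal inhibition comes from Hill equation fitting.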

Assay [12] addresses Glucocorticoid receptor (Homo sapiens) (UniProt P04150). Put plainly: qHTS assay for small molecule agonists of glucocorticoid receptor signaling (AID 588532; active means well fitted curve in the direction sought with a large enough effect in the signal ratio, with a control signal flat; the % refers to the signal ratio;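 further: 100% = dexamethasone at 0.1 µM and 0% = DMSO only wells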). To be noted: HeLa MMTV-bla, beta-lactamase ratio, agonist, 18 h; stronger effect = higher value; percent of dexamethasone control, DMSO zero. The gist of the method:
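Titration series, up to 92 uM, applied to GRE-bla HeLa cells for 18 h at 37 C. Detection by CCF4 FRET substrate after 2 h at RT.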

The target is the same in assay [13]. The assay can be described thus: qHTS assay for small molecule antagonists of glucocorticoid receptor signaling (AID 588533; active means well fitted inhibition curve with a large enough effect in the signal ratio, with a control signal flat, not every such curve was filed as active; the % refers to the signal ratio;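 further: cells stimulated with 2 nM dexamethasone as agonist; on the % scale 0 is the no-effect control and ±100 the full control effect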). The gist of the method:
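Antagonist-mode qHTS: compound titrations added to GRE-bla HeLa cells, then dexamethasone 2 nM final; 18 h, 37 C. CCF4 FRET fluorescence normalized to dexamethasone and DMSO; IC50 from Hill fit.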

Assay [14] addresses Peroxisome proliferator-activated receptor gamma (Homo sapiens) (UniProt P37231). The assay can be described thus: qHTS assay for small molecule agonists of peroxisome proliferator-activated receptor gamma signaling (AID 588536; active means well fitted curve in the direction sought with a large enough effect in the signal ratio, with a control signal flat, not every such curve was filed as active; the % refers to the signal ratio;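 further: 0% = DMSO basal wells and 100% = rosiglitazone at 2 µM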). Put shortly:
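Beta-lactamase reporter read-out: CCF4 fluorescence (ex 405, em 460/530 nm) after 2 h at RT. HEK293 GeneBLAzer cells were treated for 16 h at 37 C. Hill fits gave EC50 and efficacy versus 2 uM rosiglitazone (100%) and DMSO (0%).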

Assay [15] concerns the target Vitamin D3 receptor (Homo sapiens) (UniProt P11473). Put plainly: qHTS assay for small molecule antagonists of vitamin D receptor signaling (AID 588541; calls by dose curve). The gist of the method:
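VDR-UAS-bla HEK293T cells (2000/well, 2% charcoal-stripped FBS) were treated with titrated compounds plus 1-alpha,25-dihydroxyvitamin D3 (50 nM or 3 nM final) for 16 h at 37 C. CCF4 beta-lactamase fluorescence was read; Hill fits gave IC50.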

Assay [16] shares this target. The assay can be described thus: qHTS assay for small molecule agonists of vitamin D receptor signaling (AID 588543; calls by dose curve;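 further: 0% = DMSO basal and 100% = reference agonist control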). Put shortly: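 β-lactamase reporter, VDR-UAS-bla HEK293T, agonist mode. Cells plated 5 h at 37 °C, compound titration 16 h at 37 °C, CCF4 dye 2 h RT, ratio 460/530 nm. Hill fit → EC50, efficacy vs 50 nM 1α,25-(OH)2D3.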
For assay [17], the target named is Peroxisome proliferator-activated receptor gamma (Homo sapiens) (UniProt P37231). The assay can be described thus: qHTS assay for small molecule antagonists of peroxisome proliferator-activated receptor gamma signaling (AID 588537; active means well fitted inhibition curve with a large enough effect in the signal ratio, with a control signal flat, not every such curve was filed as active; the % refers to the signal ratio;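 further: reporter cells co-stimulated with 50 nM rosiglitazone agonist during compound treatment; % of control where 0% means no effect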). Put shortly: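 Compounds are tested as concentration series for inhibition of rosiglitazone-driven (50 nM) reporter expression in GeneBLAzer PPAR-gamma-UAS-bla HEK293 cells. After 16 h at 37 C, CCF4 substrate is added for 2 h at room temperature and blue/green fluorescence is measured.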
Sequence of Peroxisome proliferator-activated receptor gamma (Homo sapiens) (P37231 whole entry, looked up): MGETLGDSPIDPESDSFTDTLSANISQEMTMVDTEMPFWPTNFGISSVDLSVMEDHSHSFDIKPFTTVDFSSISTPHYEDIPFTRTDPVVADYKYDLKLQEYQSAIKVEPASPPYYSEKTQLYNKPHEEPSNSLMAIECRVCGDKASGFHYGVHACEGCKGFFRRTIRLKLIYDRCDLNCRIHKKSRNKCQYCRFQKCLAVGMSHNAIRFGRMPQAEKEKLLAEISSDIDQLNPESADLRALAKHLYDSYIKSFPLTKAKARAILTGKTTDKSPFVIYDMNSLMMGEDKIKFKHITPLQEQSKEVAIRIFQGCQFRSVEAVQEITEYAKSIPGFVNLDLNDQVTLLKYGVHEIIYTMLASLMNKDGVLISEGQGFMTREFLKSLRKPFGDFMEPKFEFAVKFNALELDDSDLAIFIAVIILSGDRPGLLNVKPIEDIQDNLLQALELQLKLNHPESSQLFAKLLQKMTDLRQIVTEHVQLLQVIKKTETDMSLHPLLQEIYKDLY

The target in assay [18] is Peroxisome proliferator-activated receptor delta (Homo sapiens) (UniProt Q03181). Put plainly: qHTS assay for small molecule antagonists of peroxisome proliferator-activated receptor delta signaling (AID 588535).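 On max response: cells co-treated with a PPAR-delta agonist as stimulator during compound exposure.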 Put shortly: as §1
Sequence of Peroxisome proliferator-activated receptor delta (Homo sapiens) (Q03181 whole entry, looked up): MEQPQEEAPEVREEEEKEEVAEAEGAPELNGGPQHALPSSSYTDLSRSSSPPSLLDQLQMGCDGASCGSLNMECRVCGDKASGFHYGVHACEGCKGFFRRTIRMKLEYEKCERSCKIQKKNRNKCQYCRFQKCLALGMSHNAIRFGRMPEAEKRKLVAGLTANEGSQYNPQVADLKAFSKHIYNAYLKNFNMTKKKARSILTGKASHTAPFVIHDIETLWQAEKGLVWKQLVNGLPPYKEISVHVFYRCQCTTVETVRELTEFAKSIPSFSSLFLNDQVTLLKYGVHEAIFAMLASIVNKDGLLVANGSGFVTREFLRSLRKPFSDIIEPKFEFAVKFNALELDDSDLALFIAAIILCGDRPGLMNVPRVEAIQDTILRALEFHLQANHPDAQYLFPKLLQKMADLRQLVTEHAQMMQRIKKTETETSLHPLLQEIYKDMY

Sequence of Bile acid receptor (Homo sapiens) (Q96RI1 whole entry, looked up): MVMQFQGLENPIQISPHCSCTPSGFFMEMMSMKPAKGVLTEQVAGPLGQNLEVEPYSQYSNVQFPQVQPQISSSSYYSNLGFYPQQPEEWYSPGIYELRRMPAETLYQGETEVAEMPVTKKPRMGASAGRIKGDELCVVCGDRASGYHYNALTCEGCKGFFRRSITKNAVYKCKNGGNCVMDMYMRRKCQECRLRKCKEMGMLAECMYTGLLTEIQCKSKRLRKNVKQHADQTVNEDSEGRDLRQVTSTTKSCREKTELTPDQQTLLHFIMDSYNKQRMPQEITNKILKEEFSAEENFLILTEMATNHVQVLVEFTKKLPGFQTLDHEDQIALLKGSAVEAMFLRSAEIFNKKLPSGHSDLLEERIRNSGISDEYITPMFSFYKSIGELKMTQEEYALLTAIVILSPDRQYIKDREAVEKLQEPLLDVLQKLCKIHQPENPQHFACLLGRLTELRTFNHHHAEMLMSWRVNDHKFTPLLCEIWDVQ
Sequence of Glucocorticoid receptor (Homo sapiens) (P04150 whole entry, looked up): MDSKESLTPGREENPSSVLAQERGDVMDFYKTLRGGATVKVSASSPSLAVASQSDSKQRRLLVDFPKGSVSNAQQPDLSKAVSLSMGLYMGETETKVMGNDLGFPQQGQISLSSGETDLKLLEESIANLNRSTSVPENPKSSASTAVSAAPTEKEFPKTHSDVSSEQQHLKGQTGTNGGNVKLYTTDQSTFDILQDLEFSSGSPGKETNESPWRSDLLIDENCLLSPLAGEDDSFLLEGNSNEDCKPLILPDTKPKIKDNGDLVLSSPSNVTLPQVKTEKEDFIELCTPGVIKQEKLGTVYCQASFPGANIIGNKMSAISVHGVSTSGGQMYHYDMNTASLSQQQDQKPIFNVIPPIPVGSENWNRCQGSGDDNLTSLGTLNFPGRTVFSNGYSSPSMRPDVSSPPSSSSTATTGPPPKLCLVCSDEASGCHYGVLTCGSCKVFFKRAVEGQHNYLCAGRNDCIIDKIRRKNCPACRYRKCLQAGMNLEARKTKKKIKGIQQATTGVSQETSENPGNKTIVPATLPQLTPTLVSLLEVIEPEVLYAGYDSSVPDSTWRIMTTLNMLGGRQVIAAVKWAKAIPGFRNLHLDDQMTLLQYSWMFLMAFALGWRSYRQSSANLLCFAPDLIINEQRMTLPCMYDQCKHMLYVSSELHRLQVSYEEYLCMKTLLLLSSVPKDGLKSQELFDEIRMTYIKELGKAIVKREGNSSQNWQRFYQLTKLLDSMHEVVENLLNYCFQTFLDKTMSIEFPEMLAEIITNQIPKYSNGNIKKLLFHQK
Sequence of Vitamin D3 receptor (Homo sapiens) (P11473 whole entry, looked up): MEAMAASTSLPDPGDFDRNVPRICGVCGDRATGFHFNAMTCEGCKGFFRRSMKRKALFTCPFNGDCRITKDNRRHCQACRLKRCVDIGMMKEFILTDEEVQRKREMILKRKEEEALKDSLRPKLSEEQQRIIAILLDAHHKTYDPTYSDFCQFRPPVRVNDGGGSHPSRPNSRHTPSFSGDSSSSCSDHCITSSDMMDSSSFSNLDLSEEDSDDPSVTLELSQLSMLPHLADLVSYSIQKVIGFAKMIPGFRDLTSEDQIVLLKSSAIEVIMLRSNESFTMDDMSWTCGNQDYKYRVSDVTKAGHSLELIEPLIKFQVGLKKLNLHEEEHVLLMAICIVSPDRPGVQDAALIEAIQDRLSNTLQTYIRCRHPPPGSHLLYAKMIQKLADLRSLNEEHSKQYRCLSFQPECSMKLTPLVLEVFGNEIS
Sequence of Estrogen receptor (Homo sapiens) (P03372 whole entry, looked up): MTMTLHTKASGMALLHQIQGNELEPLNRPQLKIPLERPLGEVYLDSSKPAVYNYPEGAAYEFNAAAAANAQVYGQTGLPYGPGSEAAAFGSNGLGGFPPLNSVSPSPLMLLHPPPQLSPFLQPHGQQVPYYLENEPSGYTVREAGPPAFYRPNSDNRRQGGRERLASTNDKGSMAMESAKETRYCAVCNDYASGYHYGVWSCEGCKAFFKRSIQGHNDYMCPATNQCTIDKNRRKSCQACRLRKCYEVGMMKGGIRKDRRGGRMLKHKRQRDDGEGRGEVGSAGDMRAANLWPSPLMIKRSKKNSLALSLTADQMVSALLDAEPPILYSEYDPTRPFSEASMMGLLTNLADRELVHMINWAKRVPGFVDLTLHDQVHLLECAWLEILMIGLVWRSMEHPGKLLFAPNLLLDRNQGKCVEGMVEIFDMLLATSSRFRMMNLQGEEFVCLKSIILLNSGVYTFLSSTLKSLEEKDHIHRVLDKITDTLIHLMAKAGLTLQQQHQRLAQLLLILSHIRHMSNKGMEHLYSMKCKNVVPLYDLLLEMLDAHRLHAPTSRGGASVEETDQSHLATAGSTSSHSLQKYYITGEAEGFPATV

As for `O=C1C=CCCC1`, the Potency entry in [1], in assay [2], in [3], in [5], in assay [6] and in assay [9] was “inactive” throughout. The result in assay [4], in assay [7], in assay [8] and in assay [10] was inactive. Further, the max response in assay [11] was -11%.
Turning to `Oc1cccc(Nc2ccccc2)c1`, the Potency entry in assay [1], in [3], in assay [5] and in [6] was “inactive” in each case. Moreover, the outcome in [7], in assay [8], in assay [10], in assay [13] and in assay [14] was inactive. Moreover, in assay [9], the Potency was 25.1 µM (active). Further, the activation in assay [12] is -7.34% (inactive).
Turning to `CCNc1cc(O)ccc1C`, the Potency entry in assay [1], in assay [2], in assay [3], in assay [5], in [6] and in assay [9] was “inactive” throughout. The outcome in [4], in assay [7], in assay [8], in assay [10], in assay [15] and in assay [16] was inactive.
As for `C=CCCCCCC`, the Potency result in assay [1], in [2], in assay [3], in [5] and in assay [6] was “inactive” throughout. Besides, the call in assay [4], in assay [7], in assay [8], in assay [10], in assay [14] and in assay [17] was inactive. Also, the compound was called inactive in assay [15] and in assay [16]. Also, the Potency in assay [9] is 12.6 µM (active). Also, the activation in assay [12] was 7.84% (inactive).
For `FC(F)(F)c1ccccc1Cl`, the Potency result in [1], in assay [2], in assay [3], in assay [5], in [6] and in assay [9] was “inactive” throughout. The Potency entry in [18] was “inactive”. In addition, the result in assay [4], in [7], in assay [8], in assay [10], in assay [17] and in assay [15] was inactive. The result in assay [16] was inactive. Further, the activation in [12] was 6.11% (inactive). Further, in assay [11], the max response was determined as 25.6%.
With `C(=C/c1ccccc1)/c1ccccc1`, the Potency result in [1], in assay [2], in assay [3], in [6], in [9] and in assay [18] was “inactive” in each case. The call in assay [4], in assay [7], in assay [8], in assay [10], in [14] and in assay [17] was inactive. The compound was called inactive in assay [15] and in assay [16]. The max response in assay [11] was determined as 11.7%.
`CCOCCOCC`: the Potency result in assay [1], in assay [2], in [3], in assay [5], in [6] and in [9] was “inactive” throughout. Also, the call in assay [4], in assay [7], in assay [8], in [10], in assay [13] and in assay [14] was inactive. The compound was called inactive in assay [17], in assay [15] and in [16]. Moreover, the max response in assay [11] was -23%.
On to `CC(C)CCOC(=O)/C=C/c1ccccc1`, for which the Potency result in assay [1], in assay [2], in assay [3], in assay [5], in assay [6] and in [9] was “inactive” throughout. Besides, the Potency entry in assay [18] is “inactive”. Moreover, the call in assay [4], in [7], in [8], in assay [10], in assay [14] and in [15] was inactive. The outcome in assay [16] was inactive. The activation in assay [12] was -0.0444% (inactive). The max response in assay [11] was 17.3%.
As for `Cc1ccc(S(=O)(=O)NC2CCCCC2)cc1`, the Potency result in [1], in [2], in [3], in assay [5], in assay [6] and in assay [9] was “inactive” each time. For the same compound, the Potency entry in assay [18] was “inactive”. The result in assay [7], in assay [8], in [10] and in assay [13] was inactive. The activation in [12] is -3.36% (inactive). For the same compound, the max response in [11] is 42.4%.
Regarding `O=C(O)c1ccc(Cl)c(Cl)c1`, the Potency result in assay [1], in [2], in assay [3], in [5], in assay [6] and in assay [9] was “inactive” in each case. Also, the Potency result in assay [18] was “inactive”. Moreover, the result in assay [7], in assay [8], in assay [10], in assay [14], in [17] and in [15] was inactive. In addition, the max response in assay [11] is 20.7%.
